{"source": "PubChem BioAssay (NCATS)", "note": "Records with an inconclusive call do not appear. The source made the active and inactive calls. Calls come from the whole dose curve; as a rule, active = well fitted cell-killing curve with a large enough effect; inconclusive = small, poorly fitted or top-dose-only effect, or effect the other way; inactive = flat fitted curve, though single readings scatter. % is set by controls: 0 for no effect and ±100 for the full control effect; potency is the fitted concentration of half-maximal effect.", "data": [{"tested_on": "HeLa", "experiment": "Primary qHTS to identify gynecologic anti-cancer compounds using libraries of approved drugs and bioactive compounds (AID 1345084); note: nearly all actives have a fitted effect of over 55% in size", "details": "Gynecologic cancer cell panel viability, ATPlite luminescence, 48 h; series mostly up to 57.5 µM; activity change, negative = cytotoxicity: at the top concentration", "method_in_brief": "(§1)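 Cytotoxicity screen measuring ATP content by luciferase luminescence. Each compound is applied at five concentrations for 48 h at 37 C with 5% CO2.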", "values": [{"smiles": "CCOC(=O)c1ccccc1O", "activity change, negative = cytotoxicity": "14.2% (inactive)"}, {"smiles": "Cc1c(N)c(=O)n(-c2ccccc2)n1C", "activity change, negative = cytotoxicity": "2.27% (inactive)"}, {"smiles": "C[N+]1(C)[C@@H]2CC(OC(=O)[C@H](CO)c3ccccc3)C[C@H]1[C@@H]1O[C@@H]12", "note": "(stereo partly specified)", "activity change, negative = cytotoxicity": "6.3% (inactive)"}, {"smiles": "c1ccc2sc(SSc3nc4ccccc4s3)nc2c1", "activity change, negative = cytotoxicity": "2.54% [at 25.3 µM] (inactive)"}, {"smiles": "COc1cc(NC(C)CCCN)c2ncccc2c1", "note": "(stereo unspecified)", "activity change, negative = cytotoxicity": "2.31% (inactive)"}, {"smiles": "CCCC(=O)OC[C@@H](OC(=O)CCC)[C@@H](OC(=O)CCC)[C@H](Cn1c2nc(=O)[nH]c(=O)c-2nc2cc(C)c(C)cc21)OC(=O)CCC", "activity change, negative = cytotoxicity": "0.0484% (inactive)"}, {"smiles": "CC(=O)c1ccc(OCC(=O)N2CCCCC2)cc1", "activity change, negative = cytotoxicity": "-2.65% (inactive)"}, {"smiles": "CCOc1ccc2nc(S(N)(=O)=O)sc2c1", "activity change, negative = cytotoxicity": "-13.8% (inactive)"}, {"smiles": "CN(C)CCn1nnnc1SCC1=C(C(=O)O)N2C(=O)[C@@H](NC(=O)Cc3csc(N)n3)[C@H]2SC1", "activity change, negative = cytotoxicity": "4.29% (inactive)"}, {"smiles": "CCCCCCCCCCCCCCCC(=O)OC(C)C", "activity change, negative = cytotoxicity": "-2.65% (inactive)"}, {"smiles": "CCCCCCCCCCCCCCCCCC(=O)O", "activity change, negative = cytotoxicity": "3.32% (inactive)"}, {"smiles": "CNC(=O)c1c(I)c(NC(=O)CCCCC(=O)Nc2c(I)c(C(=O)O)c(I)c(C(=O)NC)c2I)c(I)c(C(=O)O)c1I", "activity change, negative = cytotoxicity": "-5.8% (inactive)"}, {"smiles": "CCC1C(=O)OCC1Cc1cncn1C", "note": "(stereo unspecified)", "activity change, negative = cytotoxicity": "8.49% (inactive)"}, {"smiles": "Nc1ccc(C(=O)O)c(O)c1", "activity change, negative = cytotoxicity": "9.7% (inactive)"}, {"smiles": "[O-][n+]1ccccc1SSc1cccc[n+]1[O-]", "activity change, negative = cytotoxicity": "15.5% [at 25.3 µM] (inactive)"}]}, {"tested_on": "Hek293T", "experiment": "Primary qHTS to identify gynecologic anti-cancer compounds using libraries of approved drugs and bioactive compounds (AID 1345084)", "details": "Gynecologic cancer cell panel viability, ATPlite luminescence, 48 h, control line for the selectivity index; series mostly up to 57.5 µM; activity change, negative = cytotoxicity: at the top concentration", "method_in_brief": "as §1", "values": [{"smiles": "CC(C)(C)c1nnc(NS(=O)(=O)c2ccc(N)cc2)s1", "activity change, negative = cytotoxicity": "5.17% (inactive)"}, {"smiles": "N=C(N)N", "activity change, negative = cytotoxicity": "-0.374% (inactive)"}, {"smiles": "Cc1ccc(C(=O)c2ccc(CC(=O)O)n2C)cc1", "activity change, negative = cytotoxicity": "-1.72% (inactive)"}, {"smiles": "CCCCCCCC/C=C/C(=O)O", "activity change, negative = cytotoxicity": "0.721% (inactive)"}, {"smiles": "O=C(/C=C/c1ccccc1)NCCO", "activity change, negative = cytotoxicity": "-21.2% (inactive)"}, {"smiles": "COc1cc2c3cc1Oc1cc(ccc1O)C[C@@H]1c4c(cc(OC)c(O)c4Oc4ccc(cc4)C[C@@H]3N(C)CC2)CC[N+]1(C)C", "activity change, negative = cytotoxicity": "-3.33% (inactive)"}, {"smiles": "O=C(O)Cc1ccc2c(c1)C(=O)c1ccccc1CO2", "activity change, negative = cytotoxicity": "1.84% (inactive)"}, {"smiles": "O=C(Nc1ccc(C(=O)O)c(O)c1)c1ccccc1", "activity change, negative = cytotoxicity": "-5.16% (inactive)"}, {"smiles": "CO[C@@]1(NC(=O)Cc2cccs2)C(=O)N2C(C(=O)O)=C(COC(N)=O)CS[C@@H]21", "activity change, negative = cytotoxicity": "-0.5% (inactive)"}, {"smiles": "Nc1ccc(O)c(C(=O)O)c1", "activity change, negative = cytotoxicity": "-2.32% (inactive)"}, {"smiles": "C=CCCCCCCCCC(=O)O", "activity change, negative = cytotoxicity": "3.49% (inactive)"}, {"smiles": "Nc1c(CC(=O)O)cccc1C(=O)c1ccc(Br)cc1", "activity change, negative = cytotoxicity": "3.97% (inactive)"}, {"smiles": "O=C(OCc1ccccc1)c1ccccc1", "activity change, negative = cytotoxicity": "4.68% (inactive)"}, {"smiles": "CCCCCCCCCCCCOCCO", "activity change, negative = cytotoxicity": "1.99% (inactive)"}, {"smiles": "CN(C)[C@@H]1C(=O)C(C(=O)NCN2CCCC2)=C(O)[C@@]2(O)C(=O)C3=C(O)c4c(O)cccc4[C@@](C)(O)C3C[C@@H]12", "note": "(stereo partly specified)", "activity change, negative = cytotoxicity": "7.26% (inactive)"}, {"smiles": "O=C(O)Cc1ccc(-c2ccccc2)cc1", "activity change, negative = cytotoxicity": "-11.7% (inactive)"}, {"smiles": "Cc1c(Nc2ncccc2C(=O)O)cccc1C(F)(F)F", "activity change, negative = cytotoxicity": "-24.3% (inactive)"}, {"smiles": "CC(C(=O)O)c1ccc2c(c1)[nH]c1ccc(Cl)cc12", "note": "(stereo unspecified)", "Potency": "inactive"}, {"smiles": "CCCOC(=O)c1ccc(O)cc1", "activity change, negative = cytotoxicity": "11.4% [at 116 µM] (inactive)"}, {"smiles": "CCCCCCCCCCCC(=O)[O][Sn]([CH2]CCC)([CH2]CCC)[O]C(=O)CCCCCCCCCCC", "activity change, negative = cytotoxicity": "-9.19% (inactive)"}, {"smiles": "O=C(O)/C=C\\C(=O)O", "activity change, negative = cytotoxicity": "0.0284% (inactive)"}, {"smiles": "CCOC(=O)c1ccccc1O", "activity change, negative = cytotoxicity": "-0.638% (inactive)"}, {"smiles": "Cc1c(N)c(=O)n(-c2ccccc2)n1C", "activity change, negative = cytotoxicity": "1.08% (inactive)"}, {"smiles": "C[N+]1(C)[C@@H]2CC(OC(=O)[C@H](CO)c3ccccc3)C[C@H]1[C@@H]1O[C@@H]12", "note": "(stereo partly specified)", "activity change, negative = cytotoxicity": "8.9% (inactive)"}, {"smiles": "c1ccc2sc(SSc3nc4ccccc4s3)nc2c1", "activity change, negative = cytotoxicity": "-8.16% [at 25.3 µM] (inactive)"}, {"smiles": "COc1cc(NC(C)CCCN)c2ncccc2c1", "note": "(stereo unspecified)", "activity change, negative = cytotoxicity": "-10.7% (inactive)"}, {"smiles": "CCCC(=O)OC[C@@H](OC(=O)CCC)[C@@H](OC(=O)CCC)[C@H](Cn1c2nc(=O)[nH]c(=O)c-2nc2cc(C)c(C)cc21)OC(=O)CCC", "activity change, negative = cytotoxicity": "0.395% (inactive)"}, {"smiles": "CC(=O)c1ccc(OCC(=O)N2CCCCC2)cc1", "activity change, negative = cytotoxicity": "-14.5% (inactive)"}, {"smiles": "CCOc1ccc2nc(S(N)(=O)=O)sc2c1", "activity change, negative = cytotoxicity": "-0.22% (inactive)"}, {"smiles": "CN(C)CCn1nnnc1SCC1=C(C(=O)O)N2C(=O)[C@@H](NC(=O)Cc3csc(N)n3)[C@H]2SC1", "activity change, negative = cytotoxicity": "0.789% (inactive)"}, {"smiles": "CCCCCCCCCCCCCCCC(=O)OC(C)C", "activity change, negative = cytotoxicity": "10.2% (inactive)"}, {"smiles": "CCCCCCCCCCCCCCCCCC(=O)O", "activity change, negative = cytotoxicity": "-3.51% (inactive)"}, {"smiles": "CNC(=O)c1c(I)c(NC(=O)CCCCC(=O)Nc2c(I)c(C(=O)O)c(I)c(C(=O)NC)c2I)c(I)c(C(=O)O)c1I", "activity change, negative = cytotoxicity": "3.79% (inactive)"}, {"smiles": "CCC1C(=O)OCC1Cc1cncn1C", "note": "(stereo unspecified)", "activity change, negative = cytotoxicity": "3.78% (inactive)"}, {"smiles": "Nc1ccc(C(=O)O)c(O)c1", "activity change, negative = cytotoxicity": "8.04% (inactive)"}, {"smiles": "[O-][n+]1ccccc1SSc1cccc[n+]1[O-]", "Potency": "501 nM (active)"}]}]}
